In ChEMBL document CHEMBL4513216, “Probing the Open Global Health Chemical Diversity Library for Multistage-Active Starting Points for Next-Generation Antimalarials” (ACS Infect Dis, 2020) one finds INHIBITION data, which are given here for 67 molecules.

SMILES strings stand for the structures. In all, about 69,000 compounds went through this assay and about 8,600 (12%) showed an effect of 50% or more. This is one part of a sample in which strong results are shown more often than they occur.

This assay concerns Plasmodium berghei. The assay can be described thus: Screen against P. berghei liver stage (PbLuc), transformed with Luciferase, at 10uM. In kind it is functional, HepG2. Conditions: tested at 10 uM.
Turning to `CC(NC(=O)CN(C)S(C)(=O)=O)c1nnc2n1CCCCC2` (configuration not stated), the INHIBITION is reported as 38.6%.
Take `COc1ccc(C2CCCN2C(=O)c2cc(C(C)C)on2)cc1` (configuration not stated): the INHIBITION is reported as -75.1%.
With `O=C(c1cc(F)ccc1F)C1CCN(C(=O)c2ccco2)CC1`, the INHIBITION is -98.8%.
Consider `Cc1ccc(NC(C)(C)c2nnnn2-c2ccc(Cl)cc2)c(C)c1`, for which the INHIBITION was determined as 81.1%.
Take `O=C(NCC(=O)N1CCCC1Cc1cccc(F)c1)c1ccccn1` (configuration not stated): the INHIBITION amounted to -6.51%.
Then `OC1CCN(c2nc(-c3ccccc3)no2)CC1`, with -3.74%; and `c1cnc(N2C[C@@H]3COC[C@]3(COCC3CCCC3)C2)nc1`, with 15.4%; and `CC(=O)N1CCCN(c2cc(C3CN(C)CCO3)nc(C)n2)CC1` (configuration not stated), with 36.4%.
As to `CC(=O)N1CCO[C@@H]2CN(C(=O)c3cc(C)oc3C)CC[C@@H]2C1`, the INHIBITION worked out at 26.2%.
Take `CCc1nnc(CN(CC)C(=O)C2CC(=O)N(Cc3cccnc3)C2)o1` (configuration not stated): the INHIBITION amounted to 23.5%.
The figure for `Cc1ccc(OCCN(C)Cc2cscn2)cc1` is -23.8%.
As for `Cc1cc(CN2CCN(C(=O)NCc3ccoc3)CC2)no1`, the INHIBITION was -7.35%.
Then `CC1CCCCN1C(=O)CCc1nnc(-c2ccccc2)o1` (configuration not stated), with 51.5%.
For `Cc1nc(C(C)C)ncc1C(=O)N1CCc2c(nc(N(C)C)[nH]c2=O)C1`, the INHIBITION amounted to 50.1%.
Then `Cc1nc2c(c(NC(C)C)n1)CCN(C1CCOCC1)CC2`, with 36.4%; and `Cc1nc(N2CCC(C(O)c3nccn3C)CC2)c2c(C)noc2n1` (configuration not stated), with 52.2%; and `COc1cccc([C@@H]2CCN(Cc3cccc(C)n3)C[C@H]2O)c1`, with -3.83%.
As to `O=C(NCCn1cc(Cl)cn1)C1CCN(C(=O)C2CC2)CC1`, the INHIBITION was found to be 2.55%.
The figure for `CCCN1CCC(c2nc3ccc(-c4cccc(F)c4)cn3n2)CC1` is 47.5%; for `Cn1nccc1CCC(=O)N1CCOC(c2cnccn2)C1` (configuration not stated) it is 2.71%.
Then `O=C(CCCN1CCOC1=O)Nc1cnn(-c2ccccc2Cl)c1`, with 33.8%.
Turning to `O=C(c1cc(Br)ccc1-n1cnnn1)N1CCCCC1`, the INHIBITION is 24.2%.
Regarding `O=C(c1cc2c(s1)CCOC2)N1CCCCC1Cn1cccn1` (configuration not stated), the INHIBITION is -5.07%.
Then `CN1CCN(C(=O)c2cc3sccc3n2Cc2ccccc2Cl)CC1`, with 11.7%.
The figure for `O=C1CN(c2ccc(CNC(=O)Nc3nnc(C4CC4)s3)cc2)CCN1` is 59.6%.
The figure for `CSCC[C@@H]1CN2CCC[C@H]2CN1Cc1coc2ccc(C)cc2c1=O` is 40.09%; for `O=C1CCCN1Cc1noc(-c2ccc(Cl)cc2)n1` it is -66%; for `CCNC(=O)CC1CC2(CCN(C(C)=O)CC2)c2cc(F)ccc21` (configuration not stated) it is 31.4%.
As to `CN1CCN(C(=O)c2ncn3c2CNS(=O)(=O)c2ccccc2-3)CC1`, the INHIBITION is listed as 15.3%.
The figure for `Cc1csc(NC(=O)C(C)Oc2ccc3c(c2)OCO3)n1` (configuration not stated) is 16.2%; for `C1CCc2nnc(CNc3nc(C4CC4)nc4c3CCNCC4)n2CC1` it is 3.06%.
On to `COc1cccc(CN2CCC3(CCN(c4ncc(F)cn4)CC3)C2)c1`, for which the INHIBITION was 46.7%.
The figure for `CNc1ncc(-c2ccc(NC(=O)[C@@H]3CCCCN3)cc2)cn1` is 4.08%.
Then `CC(C)C(=O)N1Cc2ccccc2CC2(CCCN2C)C1` (configuration not stated), with 37.5%.
As to `O=C(NCCNC1CCN(c2nccs2)CC1)c1cccs1`, the INHIBITION is 55.1%.
Then `CCOc1ccnc(NCCc2nc(C)cc(=O)[nH]2)n1`, with 23.3%.
For the molecule `CCc1cc(N(C)Cc2ncc[nH]2)nc(N2CCOCC2)n1`, the INHIBITION is 25.8%.
The figure for `Cn1cnc2c1C(COCC1CCOCC1)CN(C(=O)c1ccco1)C2` (configuration not stated) is 64.9%; for `CC(C)CCN1C2(CCN(Cc3nccs3)C2)c2ccccc2S1(=O)=O` (configuration not stated) it is 78.8%; for `O=C(Nc1cn[nH]c1)NC1CCN(c2ccccc2OC(F)F)C1` (configuration not stated) it is 29.8%.
The figure for `O=C(c1cnccn1)N1C[C@@H]2CN(Cc3cccnc3)CCO[C@@H]2C1` is 22.5%.
Then `CN(CC(=O)NCC(=O)Nc1ccc(F)cc1)Cc1cccs1`, with 5.87%; and `COCCn1cnnc1C1CCCN(C(C)C)C1` (configuration not stated), with -16.5%.
Turning to `CC(C)O[C@H]1CN(Cc2cnc3c(-c4ccccc4)cnn3c2)C[C@@H]1O`, the INHIBITION is recorded as 8.74%.
Then `CC(C)COCC1CN(C(=O)c2cscn2)Cc2ncn(C)c21` (configuration not stated), with 34.9%.
With `CC1(C)CN(Cc2cc(C3CCCCC3)no2)CC[C@]1(C)O`, the INHIBITION is reported as 47.7%.
`O=C(c1ccccn1)N1C[C@H]2CC[C@@H](C1)N(C(=O)c1ccsc1)C2`: the INHIBITION was determined as 20.6%.
On to `CN(CC1CC1)c1ccc2ccc(C(=O)NCCN3CCOCC3)cn12`, for which the INHIBITION came to 23.2%.
Regarding `Cc1cc(-c2cnc(N3CCOCC3)nc2-c2ccc(C)s2)on1`, the INHIBITION worked out at 53%.
The figure for `CCOc1ccc(CN2CCC(c3ccn[nH]3)C2)cc1CO` (configuration not stated) is 43.85%.
Then `Cc1cc(CNc2ccnn2CC(C)C)ccc1-n1cncn1`, with 89.7%.
Then `Cc1cnccc1CN(C)C(=O)C(C)(C)NC(=O)c1cccs1`, with 37.9%; and `CC(C)OCCC(=O)NCCC(=O)N1CCN(c2ccccn2)CC1`, with 14.2%.
In the case of `O=C(c1ccccc1)N1CCC[C@]2(C[C@@H](OCc3ccncc3)CO2)C1`, the INHIBITION is given as -13.7%.
Then `COc1cccc(OC)c1OCCN1C(=O)CCNC1=O`, with 25.8%.
As for `O=C(CN1CCCCC1Cn1cncn1)Nc1ccncc1` (configuration not stated), the INHIBITION is reported as 23.2%.
Then `COc1ccc(C(=O)CNC(=O)c2nc(Cl)sc2C(C)C)cc1`, with -44.2%; and `CCC(C)C(=O)NCc1c(C)nn(C)c1N1CCCN(C)CC1` (configuration not stated), with -1.32%; and `COCC1CCN(c2nc(C(C)(C)C)nc3c2cnn3C)C1` (configuration not stated), with 50.1%.
Then `CN(C)C(=O)COCc1nn(C)c2c1CCN(Cc1ccco1)C2`, with 13.3%; and `CN(Cc1nccn1CC(F)(F)F)C(=O)c1cccc(N(C)C)c1`, with -15.7%; and `COCCCNC(=O)CN(C)Cc1ccc(F)cc1Cl`, with -102%.
Regarding `COCCN1CCCC(c2nccnc2-c2cccc(Cl)c2)C1` (configuration not stated), the INHIBITION came out at 12.75%.
The figure for `Cn1cncc1-c1nnc([C@H]2CCN(Cc3cccnc3)C2)o1` is 39.8%; for `CN(C)CCO[C@H]1CN(Cc2ccco2)[C@@H]2COC[C@H]12` it is 30.3%; for `Cc1ccc(-c2nn(-c3cccc(F)c3)cc2CN(C)CCO)o1` it is 65.7%.
Then `Cc1cc(C2CCCN2Cc2ccn(C)c(=O)c2)on1` (configuration not stated), with 20.1%.
